{"source": "the supplement of paper PMC10849652", "note": "The full data set covers some 7,900 targets. This sample favours those with a hit. About 0.6% of all pairs of compound and target were hits."}
{"compound": "CON(C)C(=O)N1N=C(c2cc(F)ccc2F)S[C@@]1(CCCN)c1ccccc1 [filanesib]", "experiment": "log2 fold change, soluble protein after heating vs DMSO (PISA); higher = thermal stabilisation; K562 cells, 10 uM, 30 min; active = over 0.2 and 3.5 SD of the protein, either way, in both replicates (recomputed)", "procedure,_shortened": "(§1)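 Aliquots of K562 cells (2×10^6 cells/mL) treated with 10 μM compound for 30 min were heated for 3 min over 48°C-58°C. After pooling and extraction in PBS with 0.5% NP-40 at 4°C, soluble protein from a 21,000xg, 90 min spin was quantified by TMTpro 16plex LC-MS/MS with channel sums equalised. Thermal stability is expressed against control samples, from duplicates, as a log2 fold change.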"}
{"target": "ITM2B (UniProt Q9Y287)", "sequence (Q9Y287 whole entry, looked up)": "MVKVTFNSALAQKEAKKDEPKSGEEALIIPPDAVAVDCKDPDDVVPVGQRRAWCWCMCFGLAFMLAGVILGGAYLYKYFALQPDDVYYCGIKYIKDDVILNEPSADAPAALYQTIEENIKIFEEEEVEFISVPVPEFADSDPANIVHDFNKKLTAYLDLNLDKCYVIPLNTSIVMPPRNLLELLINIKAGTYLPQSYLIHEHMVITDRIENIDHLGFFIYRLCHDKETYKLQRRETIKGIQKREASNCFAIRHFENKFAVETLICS", "log2 fold change": "0.092 (inactive)"}
{"target": "IPO13 (UniProt O94829)", "sequence (O94829 whole entry, looked up)": "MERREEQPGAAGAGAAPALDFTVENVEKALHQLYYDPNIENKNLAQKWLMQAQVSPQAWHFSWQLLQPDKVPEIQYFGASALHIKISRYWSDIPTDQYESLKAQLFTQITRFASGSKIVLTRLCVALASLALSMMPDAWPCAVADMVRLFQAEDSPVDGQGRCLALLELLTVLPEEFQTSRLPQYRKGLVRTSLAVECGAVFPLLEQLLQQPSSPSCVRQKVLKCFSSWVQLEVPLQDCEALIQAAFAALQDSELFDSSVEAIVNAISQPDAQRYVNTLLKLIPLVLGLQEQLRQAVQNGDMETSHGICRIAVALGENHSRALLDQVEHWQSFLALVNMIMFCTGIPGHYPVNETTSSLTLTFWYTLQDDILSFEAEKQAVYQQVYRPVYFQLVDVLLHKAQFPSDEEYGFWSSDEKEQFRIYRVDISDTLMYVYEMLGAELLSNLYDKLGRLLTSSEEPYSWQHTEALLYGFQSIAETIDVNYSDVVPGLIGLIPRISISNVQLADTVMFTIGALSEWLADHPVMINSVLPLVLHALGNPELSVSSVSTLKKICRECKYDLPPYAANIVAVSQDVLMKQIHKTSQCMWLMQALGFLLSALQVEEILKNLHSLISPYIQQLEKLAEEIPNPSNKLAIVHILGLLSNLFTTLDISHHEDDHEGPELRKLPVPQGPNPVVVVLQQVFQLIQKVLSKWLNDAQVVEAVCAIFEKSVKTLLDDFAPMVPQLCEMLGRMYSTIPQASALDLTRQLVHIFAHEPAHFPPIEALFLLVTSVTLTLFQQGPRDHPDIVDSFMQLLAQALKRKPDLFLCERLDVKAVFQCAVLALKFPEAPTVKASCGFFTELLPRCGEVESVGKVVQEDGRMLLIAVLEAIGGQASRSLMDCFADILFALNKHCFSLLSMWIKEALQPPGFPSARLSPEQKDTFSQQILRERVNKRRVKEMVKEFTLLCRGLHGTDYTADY", "log2 fold change": "-0.144 (inactive)"}
{"target": "ILRUN (UniProt Q9H6K1)", "log2 fold change": "-0.016 (inactive)"}
{"target": "IRF2BPL (UniProt Q9H1B7)", "log2 fold change": "-0.025 (inactive)"}
{"target": "LDLR (UniProt P01130)", "log2 fold change": "0.005 (inactive)"}
{"target": "LUC7L3 (UniProt O95232)", "log2 fold change": "0.083 (inactive)"}
{"target": "MAP2K7 isoform 4 (UniProt O14733)", "sequence (O14733 whole entry, looked up)": "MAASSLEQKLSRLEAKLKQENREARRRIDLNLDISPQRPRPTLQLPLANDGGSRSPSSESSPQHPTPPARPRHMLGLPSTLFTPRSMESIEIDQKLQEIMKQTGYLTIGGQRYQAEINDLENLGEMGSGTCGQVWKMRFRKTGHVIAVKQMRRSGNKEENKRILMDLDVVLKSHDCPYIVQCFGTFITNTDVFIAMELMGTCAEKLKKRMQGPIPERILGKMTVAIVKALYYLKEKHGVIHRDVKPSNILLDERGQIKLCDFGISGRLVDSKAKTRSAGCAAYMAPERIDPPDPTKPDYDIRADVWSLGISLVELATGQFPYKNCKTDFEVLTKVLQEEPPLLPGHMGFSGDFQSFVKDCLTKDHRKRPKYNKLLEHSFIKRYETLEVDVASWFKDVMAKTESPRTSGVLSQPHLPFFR", "log2 fold change": "-0.029 (inactive)"}
{"target": "MDC1 (UniProt Q14676)", "log2 fold change": "0.223 (inactive)"}
{"target": "MAP2K1 (UniProt Q02750)", "sequence (Q02750 whole entry, looked up)": "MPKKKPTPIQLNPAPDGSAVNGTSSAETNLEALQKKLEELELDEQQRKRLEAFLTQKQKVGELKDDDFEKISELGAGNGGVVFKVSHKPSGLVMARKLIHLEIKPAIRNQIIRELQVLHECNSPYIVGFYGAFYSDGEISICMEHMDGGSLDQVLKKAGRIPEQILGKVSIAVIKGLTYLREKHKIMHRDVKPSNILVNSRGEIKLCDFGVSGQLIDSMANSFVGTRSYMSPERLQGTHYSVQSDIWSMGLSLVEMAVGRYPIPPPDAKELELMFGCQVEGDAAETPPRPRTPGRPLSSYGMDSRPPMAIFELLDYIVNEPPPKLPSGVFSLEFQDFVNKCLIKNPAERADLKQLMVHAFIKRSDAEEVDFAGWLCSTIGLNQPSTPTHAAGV", "log2 fold change": "-0.05 (inactive)"}
{"target": "MARK3 (UniProt P27448)", "sequence (P27448 whole entry, looked up)": "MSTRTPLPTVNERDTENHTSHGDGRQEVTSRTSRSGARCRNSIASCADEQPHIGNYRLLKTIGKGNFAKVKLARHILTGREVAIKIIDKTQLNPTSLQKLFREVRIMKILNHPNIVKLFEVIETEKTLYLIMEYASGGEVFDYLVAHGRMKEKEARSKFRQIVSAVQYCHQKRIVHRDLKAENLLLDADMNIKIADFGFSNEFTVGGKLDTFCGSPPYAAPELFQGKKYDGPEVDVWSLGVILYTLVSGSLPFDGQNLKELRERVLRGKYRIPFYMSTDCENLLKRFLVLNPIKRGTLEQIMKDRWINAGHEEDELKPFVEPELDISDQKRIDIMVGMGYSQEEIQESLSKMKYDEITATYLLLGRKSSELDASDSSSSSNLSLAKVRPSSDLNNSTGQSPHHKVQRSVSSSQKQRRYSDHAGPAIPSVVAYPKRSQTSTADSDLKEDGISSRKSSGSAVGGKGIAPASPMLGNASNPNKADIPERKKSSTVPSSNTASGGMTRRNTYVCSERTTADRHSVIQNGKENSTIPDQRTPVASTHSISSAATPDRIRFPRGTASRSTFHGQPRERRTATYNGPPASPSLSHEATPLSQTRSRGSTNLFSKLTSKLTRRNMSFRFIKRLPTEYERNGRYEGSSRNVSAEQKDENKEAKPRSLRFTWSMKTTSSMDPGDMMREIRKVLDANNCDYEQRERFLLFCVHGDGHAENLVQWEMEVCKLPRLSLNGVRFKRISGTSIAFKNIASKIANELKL", "log2 fold change": "0.054 (inactive)"}
{"target": "KIF21A isoform 4 (UniProt Q7Z4S6)", "sequence (Q7Z4S6 whole entry, looked up)": "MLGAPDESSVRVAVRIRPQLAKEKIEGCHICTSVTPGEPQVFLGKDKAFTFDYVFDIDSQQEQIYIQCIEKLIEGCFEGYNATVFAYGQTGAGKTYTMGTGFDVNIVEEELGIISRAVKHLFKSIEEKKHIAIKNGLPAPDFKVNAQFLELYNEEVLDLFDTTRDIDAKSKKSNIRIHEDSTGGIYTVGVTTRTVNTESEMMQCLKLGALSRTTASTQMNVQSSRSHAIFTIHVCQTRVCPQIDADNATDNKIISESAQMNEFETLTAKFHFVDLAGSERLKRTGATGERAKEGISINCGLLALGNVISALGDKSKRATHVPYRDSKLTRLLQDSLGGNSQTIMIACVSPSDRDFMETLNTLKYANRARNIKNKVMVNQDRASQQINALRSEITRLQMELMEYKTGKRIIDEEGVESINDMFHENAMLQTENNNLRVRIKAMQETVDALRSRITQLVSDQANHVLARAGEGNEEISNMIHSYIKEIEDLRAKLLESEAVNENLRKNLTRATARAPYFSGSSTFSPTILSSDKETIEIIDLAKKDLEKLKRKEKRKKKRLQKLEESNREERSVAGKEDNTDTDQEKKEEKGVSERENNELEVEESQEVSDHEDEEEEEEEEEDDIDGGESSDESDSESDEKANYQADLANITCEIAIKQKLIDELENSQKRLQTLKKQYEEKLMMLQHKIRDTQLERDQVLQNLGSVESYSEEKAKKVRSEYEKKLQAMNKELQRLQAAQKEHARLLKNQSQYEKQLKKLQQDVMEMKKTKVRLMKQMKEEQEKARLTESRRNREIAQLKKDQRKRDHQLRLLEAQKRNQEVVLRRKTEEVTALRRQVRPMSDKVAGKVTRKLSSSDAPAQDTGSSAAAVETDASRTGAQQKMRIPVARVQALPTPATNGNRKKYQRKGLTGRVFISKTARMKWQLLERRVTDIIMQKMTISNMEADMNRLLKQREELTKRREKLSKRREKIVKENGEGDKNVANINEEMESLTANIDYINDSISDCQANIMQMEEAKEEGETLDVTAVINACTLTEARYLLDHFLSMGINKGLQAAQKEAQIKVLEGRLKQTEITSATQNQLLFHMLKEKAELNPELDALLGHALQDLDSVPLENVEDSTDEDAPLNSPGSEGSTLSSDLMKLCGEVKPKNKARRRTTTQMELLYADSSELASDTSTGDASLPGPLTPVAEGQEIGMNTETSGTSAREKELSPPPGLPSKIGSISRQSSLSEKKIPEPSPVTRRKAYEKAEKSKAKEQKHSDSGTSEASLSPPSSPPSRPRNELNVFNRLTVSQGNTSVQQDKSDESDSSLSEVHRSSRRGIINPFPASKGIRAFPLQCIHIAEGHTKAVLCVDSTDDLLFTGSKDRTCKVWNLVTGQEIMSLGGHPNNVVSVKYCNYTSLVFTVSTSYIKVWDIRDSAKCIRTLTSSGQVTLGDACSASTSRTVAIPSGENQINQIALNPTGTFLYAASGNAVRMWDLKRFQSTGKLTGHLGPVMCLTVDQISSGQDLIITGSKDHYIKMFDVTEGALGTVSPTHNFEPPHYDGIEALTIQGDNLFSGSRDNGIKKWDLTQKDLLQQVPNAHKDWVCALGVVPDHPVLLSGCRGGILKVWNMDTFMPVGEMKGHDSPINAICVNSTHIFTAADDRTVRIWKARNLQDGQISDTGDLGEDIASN", "log2 fold change": "0.028 (inactive)"}
{"target": "LEMD3 (UniProt Q9Y2U8)", "log2 fold change": "0 (inactive)"}
{"target": "KDM5D isoform 3 (UniProt Q9BY66)", "log2 fold change": "0.073 (inactive)"}
{"target": "IK (UniProt Q13123)", "sequence (Q13123 whole entry, looked up)": "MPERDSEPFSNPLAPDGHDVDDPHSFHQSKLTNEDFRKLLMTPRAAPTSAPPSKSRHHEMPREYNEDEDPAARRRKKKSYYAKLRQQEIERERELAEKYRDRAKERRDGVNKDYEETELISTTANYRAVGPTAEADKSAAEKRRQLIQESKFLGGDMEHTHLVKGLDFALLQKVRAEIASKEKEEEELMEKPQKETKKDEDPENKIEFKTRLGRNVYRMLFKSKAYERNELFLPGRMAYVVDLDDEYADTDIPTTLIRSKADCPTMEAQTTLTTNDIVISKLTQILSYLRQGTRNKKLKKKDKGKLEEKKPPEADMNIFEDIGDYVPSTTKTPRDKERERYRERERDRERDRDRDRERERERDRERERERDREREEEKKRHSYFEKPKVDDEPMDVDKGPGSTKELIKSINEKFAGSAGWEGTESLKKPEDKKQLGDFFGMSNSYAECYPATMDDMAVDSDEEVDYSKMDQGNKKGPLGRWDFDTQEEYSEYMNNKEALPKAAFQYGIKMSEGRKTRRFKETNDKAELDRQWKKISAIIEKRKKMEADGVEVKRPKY", "log2 fold change": "0.156 (inactive)"}
{"target": "KLC2 (UniProt Q9H0B6)", "log2 fold change": "-0.038 (inactive)"}
{"target": "INPP5B (UniProt P32019)", "log2 fold change": "-0.015 (inactive)"}
{"compound": "CO[C@H]1C[C@@H]2CC[C@@H](C)[C@@](O)(O2)C(=O)C(=O)N2CCCC[C@H]2C(=O)O[C@H]([C@H](C)C[C@@H]2CC[C@H](n3cnnn3)[C@H](OC)C2)CC(=O)[C@H](C)/C=C(\\C)[C@@H](O)[C@@H](OC)C(=O)[C@H](C)C[C@H](C)/C=C/C=C/C=C/1C [zotarolimus]", "experiment": "log2 fold change, soluble protein after heating vs DMSO (PISA); higher = thermal stabilisation; K562 cells, 10 uM, 30 min; active = over 0.2 and 3.5 SD of the protein, either way, in both replicates (recomputed)", "procedure,_shortened": "as §1"}
{"target": "LTV1 (UniProt Q96GA3)", "log2 fold change": "0.067 (inactive)"}
{"target": "LMNB1 (UniProt P20700)", "log2 fold change": "0.053 (inactive)"}
{"target": "LNPK (UniProt Q9C0E8)", "log2 fold change": "-0.049 (inactive)"}
{"target": "LDAH isoform 2 (UniProt Q9H6V9)", "log2 fold change": "0.057 (inactive)"}
{"target": "IL27RA (UniProt Q6UWB1)", "log2 fold change": "-0.11 (inactive)"}
{"target": "KIF2C (UniProt Q99661)", "log2 fold change": "0.001 (inactive)"}
{"target": "LAMP2 (UniProt P13473)", "log2 fold change": "-0.022 (inactive)"}
{"target": "LMNB2 (UniProt Q03252)", "log2 fold change": "-0.064 (inactive)"}
{"target": "MAP1LC3B2 (UniProt A6NCE7)", "log2 fold change": "0.011 (inactive)"}
{"target": "METAP1D (UniProt Q6UB28)", "log2 fold change": "0.054 (inactive)"}
{"target": "LIMD1 (UniProt Q9UGP4)", "log2 fold change": "0.028 (inactive)"}
{"target": "MED17 (UniProt Q9NVC6)", "log2 fold change": "-0.052 (inactive)"}
{"target": "KIF3A (UniProt Q9Y496)", "log2 fold change": "-0.004 (inactive)"}
{"target": "IKZF1 (UniProt Q13422)", "log2 fold change": "0.004 (inactive)"}
{"target": "KSR1 (UniProt Q8IVT5)", "log2 fold change": "0.016 (inactive)"}
{"target": "MAIP1 (UniProt Q8WWC4)", "log2 fold change": "-0.025 (inactive)"}
{"target": "LPGAT1 (UniProt Q92604)", "log2 fold change": "0.001 (inactive)"}
{"target": "LTO1 (UniProt Q8WV07)", "log2 fold change": "0.062 (inactive)"}
{"target": "LARP4 isoform 4 (UniProt Q71RC2)", "log2 fold change": "-0.007 (inactive)"}
{"target": "IMMP1L (UniProt Q96LU5)", "log2 fold change": "-0.034 (inactive)"}
{"target": "LRBA (UniProt P50851)", "log2 fold change": "0.002 (inactive)"}
{"target": "LMBRD2 (UniProt Q68DH5)", "log2 fold change": "0.108 (inactive)"}
{"target": "MAP2K2 (UniProt P36507)", "log2 fold change": "0.018 (inactive)"}
{"target": "ITM2B (UniProt Q9Y287)", "log2 fold change": "-0.042 (inactive)"}
{"target": "IPO13 (UniProt O94829)", "log2 fold change": "-0.039 (inactive)"}
{"target": "ILRUN (UniProt Q9H6K1)", "log2 fold change": "0.042 (inactive)"}
{"target": "IRF2BPL (UniProt Q9H1B7)", "log2 fold change": "0.029 (inactive)"}
{"target": "LDLR (UniProt P01130)", "log2 fold change": "-0.07 (inactive)"}
{"target": "LUC7L3 (UniProt O95232)", "log2 fold change": "0.003 (inactive)"}
{"target": "MAP2K7 isoform 4 (UniProt O14733)", "log2 fold change": "-0.042 (inactive)"}
{"target": "MDC1 (UniProt Q14676)", "log2 fold change": "0.005 (inactive)"}
{"target": "MAP2K1 (UniProt Q02750)", "log2 fold change": "-0.007 (inactive)"}
{"target": "MARK3 (UniProt P27448)", "log2 fold change": "0.062 (inactive)"}
{"target": "KIF21A isoform 4 (UniProt Q7Z4S6)", "log2 fold change": "0.051 (inactive)"}
{"target": "LEMD3 (UniProt Q9Y2U8)", "log2 fold change": "0.107 (inactive)"}
{"target": "KDM5D isoform 3 (UniProt Q9BY66)", "log2 fold change": "-0.053 (inactive)"}
{"target": "IK (UniProt Q13123)", "log2 fold change": "0.007 (inactive)"}
{"target": "KLC2 (UniProt Q9H0B6)", "log2 fold change": "-0.028 (inactive)"}
{"target": "INPP5B (UniProt P32019)", "log2 fold change": "0.002 (inactive)"}
{"compound": "COc1cc(C(=O)O)ccc1NC(=O)[C@@H]1N[C@@H](CC(C)(C)C)[C@](C#N)(c2ccc(Cl)cc2F)[C@H]1c1cccc(Cl)c1F [idasanutlin]", "experiment": "log2 fold change, soluble protein after heating vs DMSO (PISA); higher = thermal stabilisation; K562 cells, 10 uM, 30 min; active = over 0.2 and 3.5 SD of the protein, either way, in both replicates (recomputed)", "procedure,_shortened": "as §1"}
{"target": "LTV1 (UniProt Q96GA3)", "log2 fold change": "0.133 (inactive)"}
{"target": "LMNB1 (UniProt P20700)", "log2 fold change": "0.14 (inactive)"}
{"target": "LNPK (UniProt Q9C0E8)", "log2 fold change": "-0.002 (inactive)"}
{"target": "LDAH isoform 2 (UniProt Q9H6V9)", "log2 fold change": "-0.185 (inactive)"}
{"target": "IL27RA (UniProt Q6UWB1)", "log2 fold change": "0.113 (inactive)"}
{"target": "KIF2C (UniProt Q99661)", "log2 fold change": "-0.046 (inactive)"}
{"target": "LAMP2 (UniProt P13473)", "log2 fold change": "-0.005 (inactive)"}
{"target": "LMNB2 (UniProt Q03252)", "log2 fold change": "0.099 (inactive)"}
{"target": "MAP1LC3B2 (UniProt A6NCE7)", "log2 fold change": "-0.022 (inactive)"}
{"target": "METAP1D (UniProt Q6UB28)", "log2 fold change": "0.079 (inactive)"}
{"target": "LIMD1 (UniProt Q9UGP4)", "log2 fold change": "0.028 (inactive)"}
{"target": "MED17 (UniProt Q9NVC6)", "log2 fold change": "0.166 (inactive)"}
{"target": "KIF3A (UniProt Q9Y496)", "log2 fold change": "0.056 (inactive)"}
{"target": "IKZF1 (UniProt Q13422)", "log2 fold change": "0.037 (inactive)"}
{"target": "KSR1 (UniProt Q8IVT5)", "log2 fold change": "0.034 (inactive)"}
{"target": "MAIP1 (UniProt Q8WWC4)", "log2 fold change": "-0.033 (inactive)"}
{"target": "LPGAT1 (UniProt Q92604)", "log2 fold change": "-0.098 (inactive)"}
{"target": "LTO1 (UniProt Q8WV07)", "log2 fold change": "-0.093 (inactive)"}
{"target": "LARP4 isoform 4 (UniProt Q71RC2)", "log2 fold change": "0.071 (inactive)"}
{"target": "IMMP1L (UniProt Q96LU5)", "log2 fold change": "-0.067 (inactive)"}
{"target": "LRBA (UniProt P50851)", "log2 fold change": "-0.113 (inactive)"}
{"target": "LMBRD2 (UniProt Q68DH5)", "log2 fold change": "-0.012 (inactive)"}
{"target": "MAP2K2 (UniProt P36507)", "log2 fold change": "0 (inactive)"}
{"target": "ITM2B (UniProt Q9Y287)", "log2 fold change": "-0.03 (inactive)"}
{"target": "IPO13 (UniProt O94829)", "log2 fold change": "-0.038 (inactive)"}
{"target": "ILRUN (UniProt Q9H6K1)", "log2 fold change": "-0.101 (inactive)"}
{"target": "IRF2BPL (UniProt Q9H1B7)", "log2 fold change": "0.033 (inactive)"}
{"target": "LDLR (UniProt P01130)", "log2 fold change": "0.009 (inactive)"}
{"target": "LUC7L3 (UniProt O95232)", "log2 fold change": "0.031 (inactive)"}
{"target": "MAP2K7 isoform 4 (UniProt O14733)", "log2 fold change": "-0.003 (inactive)"}
{"target": "MDC1 (UniProt Q14676)", "log2 fold change": "0.283 (inactive)"}
{"target": "MAP2K1 (UniProt Q02750)", "log2 fold change": "-0.047 (inactive)"}
{"target": "MARK3 (UniProt P27448)", "log2 fold change": "0.091 (inactive)"}
{"target": "KIF21A isoform 4 (UniProt Q7Z4S6)", "log2 fold change": "0.07 (inactive)"}
{"target": "LEMD3 (UniProt Q9Y2U8)", "log2 fold change": "-0.023 (inactive)"}
{"target": "KDM5D isoform 3 (UniProt Q9BY66)", "log2 fold change": "-0.058 (inactive)"}
{"target": "IK (UniProt Q13123)", "log2 fold change": "0.102 (inactive)"}
{"target": "KLC2 (UniProt Q9H0B6)", "log2 fold change": "-0.065 (inactive)"}
{"target": "INPP5B (UniProt P32019)", "log2 fold change": "-0.003 (inactive)"}
